The source of these data is PubChem BioAssay (NCATS).

Test [1] in a line: qHTS of pediatric cancer cell lines to identify multiple opportunities for drug repurposing: Primary screen for Rh18 cells (AID 1347102). Also: nearly all actives have a fitted effect of over 65% in size. Also: potency is read from the fitted curve at half-maximal effect. The procedure, abridged:
(§1)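 Viability after 48 h compound treatment at 37C, 500-1,000 cells/well, read as ATP luminescence with CellTiter-Glo. Primary screens used 11-point (MIPE, 0.78 nM-46 µM) or 8-point (NPC, 0.59 nM-46 µM) final concentrations; follow-up screens used 11-point dilutions.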
A general note: Quantitative high-throughput screening tests each substance at several concentrations.

Test [2] in a line: qHTS of pediatric cancer cell lines to identify multiple opportunities for drug repurposing: Primary screen for OHS-50 cells (AID 1347103). Also: nearly all actives have a fitted effect of over 40% in size. Also: potency is read from the fitted curve at half-maximal effect. A digest of the protocol: (§2)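 Cells (500-1,000/well) rested 5 h, then received compounds for 48 h; metabolically active cells were measured by CellTiter-Glo luminescence. Final concentrations spanned up to 46 µM (MIPE, 11-point) or 0.59 nM-46 µM (NPC, 8-point) in primary screens, 11-point in follow-ups.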

Test [3] in a line: qHTS of pediatric cancer cell lines to identify multiple opportunities for drug repurposing: Primary screen for RD cells (AID 1347104). Also: nearly all actives have a fitted effect of over 55% in size. Also: potency is read from the fitted curve at half-maximal effect. A digest of the protocol:
(§3)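 Luminescence from CellTiter-Glo served as readout of metabolically active cells after 48 h compound exposure. Titrations: MIPE 11-point, from 0.78 nM; NPC 8-point, from 0.59 nM (final). Concentration-response curves came straight from the primary screen.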

Test [4] is described as follows: qHTS of pediatric cancer cell lines to identify multiple opportunities for drug repurposing: Primary screen for control Hh wild type fibroblast cells (AID 1347106). Also: nearly all actives have a fitted effect of over 55% in size. Also: potency is read from the fitted curve at half-maximal effect.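 As to activity change, negative = cytotoxic: a drop in luminescence marks cytotoxicity and a rise apparent proliferation.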 A digest of the protocol: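 Cells (500-1,000/well) in growth media were settled 5 h at 37 degrees C, then given compounds for 48 h. Viability was read as CellTiter-Glo luminescence. Primary runs used MIPE at 11 points (0.78 nM-46 µM) and NPC at 8 points (0.59 nM-46 µM); follow-ups used 11 points.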

A short description of test [5]: qHTS of pediatric cancer cell lines to identify multiple opportunities for drug repurposing: Primary screen for MG 63 (6-TG R) cells (AID 1347105). Also: nearly all actives have a fitted effect of over 50% in size. Also: potency is read from the fitted curve at half-maximal effect. The procedure, abridged: as §3
Test [6] is described as follows: qHTS of pediatric cancer cell lines to identify multiple opportunities for drug repurposing: Primary screen for Rh30 cells (AID 1347107). Also: nearly all actives have a fitted effect of over 75% in size. Also: potency is read from the fitted curve at half-maximal effect. A digest of the protocol: as §1
A short description of test [7]: qHTS of pediatric cancer cell lines to identify multiple opportunities for drug repurposing: Primary screen for Rh41 cells (AID 1347108). Also: nearly all actives have a fitted effect of over 70% in size. Also: potency is read from the fitted curve at half-maximal effect.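 As to activity change, negative = cytotoxic: luminescence drop marks cytotoxic hits.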 A digest of the protocol: as §3
Test [8] is described as follows: qHTS of pediatric cancer cell lines to identify multiple opportunities for drug repurposing: Primary screen for BT-12 cells (AID 1347101). Also: nearly all actives have a fitted effect of over 25% in size. Also: potency is read from the fitted curve at half-maximal effect. A digest of the protocol:
as §2

The nature of test [9]: qHTS of pediatric cancer cell lines to identify multiple opportunities for drug repurposing: Confirmatory screen for A673 cells (AID 1347110). Also: potency is read from the fitted curve at half-maximal effect; nearly all actives have a fitted effect of over 65% in size. The procedure, abridged: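 Viability was read as ATP luminescence (CellTiter-Glo) after 48 h of compound exposure at 37 C in A673 cells seeded at 500-1,000/well. Titrations reached 46 uM final, with 11 points in the confirmatory screen. Concentration-response curves were fitted directly.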

The nature of test [10]: qHTS of pediatric cancer cell lines to identify multiple opportunities for drug repurposing: Confirmatory screen for SK-N-MC cells (AID 1347111).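 Also: potency is read from the fitted curve at half-maximal effect; cells exposed to compound for 48 h before the readout; nearly all actives have a fitted effect of over 70% in size.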 The procedure, abridged:
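SK-N-MC cells at 500-1,000 cells/well in growth media were pre-incubated 5 h, then exposed to compounds at 11-point dilutions for 48 h at 37 degrees C, 5% CO2. Viability was read as CellTiter-Glo luminescence.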

The nature of test [11]: qHTS of pediatric cancer cell lines to identify multiple opportunities for drug repurposing: Confirmatory screen for BT-12 cells (AID 1347112). Also: nearly all actives have a fitted effect of over 55% in size. Also: potency is read from the fitted curve at half-maximal effect. The procedure, abridged:
as §1

A short description of test [12]: qHTS of pediatric cancer cell lines to identify multiple opportunities for drug repurposing: Confirmatory screen for BT-37 cells (AID 1347117). Also: potency is read from the fitted curve at half-maximal effect; nearly all actives have a fitted effect of over 55% in size. The following applies: BT-37 pediatric cancer cells, viability; activity change, negative = cytotoxic: at 45.9 µM (top of the series). A digest of the protocol:
as §1

Test [13] in a line: qHTS of pediatric cancer cell lines to identify multiple opportunities for drug repurposing: Confirmatory screen for MG 63 (6-TG R) cells (AID 1347119). A digest of the protocol: as §1
Test [14] in a line: qHTS of pediatric cancer cell lines to identify multiple opportunities for drug repurposing: Confirmatory screen for control Hh wild type fibroblast cells (AID 1347121). Also: nearly all actives have a fitted effect of over 70% in size. A digest of the protocol: as §1
Test [15] in a line: qHTS of pediatric cancer cell lines to identify multiple opportunities for drug repurposing: Confirmatory screen for LAN-5 cells (AID 1347113). Also: potency is read from the fitted curve at half-maximal effect; nearly all actives have a fitted effect of over 65% in size. A digest of the protocol: as §1
The nature of test [16]: qHTS of pediatric cancer cell lines to identify multiple opportunities for drug repurposing: Confirmatory screen for DAOY cells (AID 1347114). Also: nearly all actives have a fitted effect of over 65% in size. Also: potency is read from the fitted curve at half-maximal effect. A digest of the protocol:
(§4)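 Viability measured as metabolically active cells via CellTiter-Glo luminescence following 48 hours of compound exposure, 11-point dilutions in confirmatory testing. 500-1,000 cells/well plated 5 hours before dosing; controls were DMSO and 2.3 µM bortezomib.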

Test [17] in a line: qHTS of pediatric cancer cell lines to identify multiple opportunities for drug repurposing: Confirmatory screen for SJ-GBM2 cells (AID 1347116). Also: nearly all actives have a fitted effect of over 60% in size. Also: potency is read from the fitted curve at half-maximal effect. The procedure, abridged:
as §4

The nature of test [18]: qHTS of pediatric cancer cell lines to identify multiple opportunities for drug repurposing: Confirmatory screen for TC32 cells (AID 1347118). A digest of the protocol: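 qHTS, TC32, 48 h drug treatment, CellTiter-Glo luminescence as a proxy for metabolically active cells; primary top concentration 46 µM (MIPE 11-pt, NPC 8-pt); confirmatory 11-pt.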
Test [19] is described as follows: qHTS of pediatric cancer cell lines to identify multiple opportunities for drug repurposing: Confirmatory screen for NB1643 cells (AID 1347109). Also: potency is read from the fitted curve at half-maximal effect; nearly all actives have a fitted effect of over 45% in size. The procedure, abridged: as §1
A short description of test [20]: qHTS of pediatric cancer cell lines to identify multiple opportunities for drug repurposing: Confirmatory screen for NB-EBc1 cells (AID 1347115). Also: nearly all actives have a fitted effect of over 45% in size. A digest of the protocol:
as §1

Records with an inconclusive call do not appear. Activity calls are given as the source filed them. Calls follow the shape of the dose curve; as a rule, active = well fitted curve in the direction sought with a large enough effect; inconclusive = small, poorly fitted or top-dose-only effect, or another doubt; inactive = no such curve, though single readings can be large; an effect the other way counts as inactive or inconclusive.

Turning to `Nc1ccc(C(=O)Nc2cccc(-c3nc(N4CCOCC4)c4oc5ncccc5c4n3)c2)cn1`, the results for the Potency in test [1], in [2] and in test [3] were 14800 nM (active), 6110 nM (active) and 10500 nM (active), respectively. The Potency entry in test [4] was “inactive”.

As to `C[C@](Cc1c[nH]c2ccccc12)(NC(=O)OC1C2CC3CC(C2)CC1C3)C(=O)NC[C@H](NC(=O)CCC(=O)O)c1ccccc1` (some centres undefined), the Potency entry in test [1], in test [2], in [3], in test [5], in [4] and in [6] was “inactive” each time. In [7], the Potency result was “inactive”.

For `N#Cc1c(NC(=O)c2cccc3ccccc23)sc2c1CCCC2`, the Potency was 1090 nM (active) in test [8]; 485 nM (active) in [2]; 414 nM (active) in [9]; 369 nM (active) in [10]; 2330 nM (active) in test [11]; 827 nM (active) in [12]. Besides, in test [13], the Potency is 329 nM (active). Moreover, the Potency result in test [6] and in [14] was “inactive” throughout.

Take `Cc1cncc2cccc(S(=O)(=O)N3CCCN(C(=O)CN)C[C@@H]3C)c12`: the Potency result in test [1], in test [2], in [3], in test [5] and in test [4] was “inactive” each time.

As to `CC1(C)CC(O)CC(C)(C)N1[O]`, the Potency result in test [8], in test [3], in test [5], in test [4], in test [6] and in test [7] was “inactive” throughout.

Regarding `COc1cc(C)c(C=CC(C)=CC=CC(C)=CC(=O)O)c(C)c1C`, the Potency result in [1], in [3], in [4] and in test [6] was “inactive” each time. The Potency in test [2] was 1720 nM (active).

Take `Cc1cc(Nc2ncc3c(n2)N(C)C(=O)N(c2cc(NC(=O)c4cccc(C(F)(F)F)c4)ccc2C)C3)n(C)n1`: the Potency is 590 nM (active) in test [1]; 217 nM (active) in test [2]; 418 nM (active) in [3]; 590 nM (active) in test [5]; 743 nM (active) in [4]; 743 nM (active) in test [7]. Also, the Potency in test [9] was 414 nM (active); in [15], 465 nM (active); in [16] it was 14700 nM (active); in test [13], 465 nM (active).

Regarding `NC(=O)Nc1sc(-c2ccc(F)cc2)cc1C(N)=O`, the Potency in test [1] was 5260 nM (active); in test [2] it was 432 nM (active); in test [3], 1660 nM (active); in test [5] it was 590 nM (active); in test [6], 6620 nM (active); in test [7], 1050 nM (active). Besides, the values for the Potency in test [10] and in test [13] were 8270 nM (active) and 11700 nM (active), respectively. Besides, the Potency entry in test [4], in test [11], in test [16], in test [17] and in [14] was “inactive” throughout.

As to `OCCN1C[C@H](O)[C@@H](O)[C@H](O)[C@@H]1CO`, the Potency entry in test [1], in [2], in [3], in test [5], in test [4] and in test [6] was “inactive” each time. In addition, the Potency entry in [7] was “inactive”.

`O=C(NCc1ccccc1)[C@H](Cc1ccccc1)NC(=O)[C@@H]1O[C@@H]1C(=O)NCCc1ccc(O)cc1`: the Potency entry in test [8], in test [5], in test [4], in [6], in test [7] and in test [11] was “inactive” throughout. Further, the Potency result in [17] and in test [14] was “inactive” in each case. Besides, the Potency in test [18] is 165 nM (active).

For the compound `COc1ccnc2[nH]cc(C(=O)C(=O)N3CCN(C(=O)c4ccccc4)C[C@@H]3C)c12`, the Potency result in [8], in [2], in [4], in [6] and in test [7] was “inactive” throughout.

With `CNC(=O)c1cccc(-c2ccc3c(N4CCOC[C@H]4C)nc(N4CCOC[C@H]4C)nc3n2)c1`, the Potency in test [1] is 332 nM (active); in test [2], 68.5 nM (active); in test [3], 148 nM (active); in test [5], 29.6 nM (active); in [7], 118 nM (active); in [10], 1040 nM (active). In addition, the Potency in [15] was 2330 nM (active); in test [17], 2610 nM (active); in test [13] it was 522 nM (active).

In the case of `CN1CCc2c(c3ccccc3n2Cc2ccc(C(=O)NO)cc2)C1`, the Potency in test [1] is 18700 nM (active); in [2], 13700 nM (active); in [3], 16600 nM (active); in test [6], 20900 nM (active); in [7], 13200 nM (active). In test [4], the Potency result was “inactive”.

Consider `CCCNC(=O)[C@H]1O[C@H]1C(=O)N[C@H](C(=O)N1CCC[C@@H]1C(=O)OC)C(C)CC` (some centres undefined), for which the Potency in test [1] was 14800 nM (active); in test [2], 17200 nM (active); in test [3] it was 10500 nM (active); in [6], 18700 nM (active); in [7] it was 7430 nM (active).

Regarding `Cn1cnc2c(F)c(Nc3ccc(Br)cc3F)c(C(=O)NOCCO)cc21`, the Potency entry in test [1], in test [2], in test [5], in [6] and in test [7] was “inactive” each time.

On to `O=C(O)CCCCC(CCSCc1ccccc1)SCc1ccccc1` (centres undefined), for which the Potency entry in [8] and in [4] was “inactive” each time. In addition, the Potency in test [3] is 33200 nM (active).

On to `COc1cc(C=CC(=O)CC(=O)C=Cc2ccc(O)c(OC)c2)ccc1O`, for which the Potency in test [8] is 44400 nM (active); in test [2], 39500 nM (active); in test [7], 30300 nM (active); in [19], 30200 nM (active); in test [11] it was 38000 nM (active); in [15], 26900 nM (active). Further, the Potency in test [12] is 30200 nM (active); in test [13], 26900 nM (active).

For `COc1cc(OC)c(C=CS(=O)(=O)Cc2ccc(OC)c(NCC(=O)O)c2)c(OC)c1`, in [16], the Potency is 165 nM (active).

Take `N#Cc1c(C2CCNCC2)cc(-c2c(O)cccc2OCC2CC2)nc1N`: in test [16], the Potency is 16500 nM (active).

For `NS(=O)(=O)OC[C@@H]1C[C@@H](n2ccc3c(N[C@H]4CCc5ccccc54)ncnc32)C[C@H]1O`, the Potency result in [20] was “inactive”.
